# Data as given in PMC4336329 (PLoS ONE, 2015).
# About 14,000 (4.5%) of roughly 310,000 compounds showed an effect of 50% or more. Effects have a minus sign here. Many of the other results were omitted from the sample, so strong results are more common in it than they were.
# Molecular target: human ether-à-go-go-related gene (hERG) potassium channel (human, UniProt Q12809)
# Experiment: primary screen, population patch clamp on CHO cells stably expressing hERG; higher = less effect of the substance
# 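Note: peak tail current of the secondary pulse compared with the same well before compound.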
# human ether-à-go-go-related gene (hERG) potassium channel, sequence (Q12809 whole entry, looked up): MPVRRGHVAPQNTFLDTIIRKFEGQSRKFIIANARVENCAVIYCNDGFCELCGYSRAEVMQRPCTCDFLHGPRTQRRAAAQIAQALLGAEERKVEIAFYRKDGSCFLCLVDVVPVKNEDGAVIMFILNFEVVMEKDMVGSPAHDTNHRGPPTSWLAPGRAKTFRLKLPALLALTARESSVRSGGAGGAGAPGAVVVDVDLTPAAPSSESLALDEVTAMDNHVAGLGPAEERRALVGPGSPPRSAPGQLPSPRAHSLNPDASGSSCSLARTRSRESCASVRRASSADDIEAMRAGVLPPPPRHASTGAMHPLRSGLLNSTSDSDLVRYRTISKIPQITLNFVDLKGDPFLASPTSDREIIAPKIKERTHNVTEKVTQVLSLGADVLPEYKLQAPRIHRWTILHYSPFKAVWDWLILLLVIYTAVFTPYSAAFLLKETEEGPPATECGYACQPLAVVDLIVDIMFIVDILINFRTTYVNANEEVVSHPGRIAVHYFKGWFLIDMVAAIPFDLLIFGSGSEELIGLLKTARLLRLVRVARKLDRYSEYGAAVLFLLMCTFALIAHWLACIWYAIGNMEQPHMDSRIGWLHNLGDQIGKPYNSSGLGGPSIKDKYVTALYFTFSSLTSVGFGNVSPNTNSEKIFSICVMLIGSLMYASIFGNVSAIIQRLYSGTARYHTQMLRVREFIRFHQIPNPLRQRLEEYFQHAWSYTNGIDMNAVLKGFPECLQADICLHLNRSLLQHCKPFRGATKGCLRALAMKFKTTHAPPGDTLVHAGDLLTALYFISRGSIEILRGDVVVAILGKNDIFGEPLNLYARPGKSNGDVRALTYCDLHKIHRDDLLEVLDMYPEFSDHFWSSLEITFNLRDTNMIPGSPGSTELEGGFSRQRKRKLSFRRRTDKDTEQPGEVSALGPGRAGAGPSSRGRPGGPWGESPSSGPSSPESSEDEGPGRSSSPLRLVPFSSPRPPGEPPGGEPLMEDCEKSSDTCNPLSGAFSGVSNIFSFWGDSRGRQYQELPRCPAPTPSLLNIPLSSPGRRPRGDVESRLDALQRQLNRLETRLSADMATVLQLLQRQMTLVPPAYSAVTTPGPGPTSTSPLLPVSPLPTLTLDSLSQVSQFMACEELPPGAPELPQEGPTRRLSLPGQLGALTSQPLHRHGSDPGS
row,SMILES,"hERG current change (%, negative = inhibition) at 10uM"
1,COc1ccccc1/C=C1\C(=O)Nc2ccccc21,2.99%
2,COC(=O)/C(=C\c1cc(OC)c(OC)c(OC)c1)c1nc2ccccc2[nH]1.Cl,19%
3,Cc1cc2cc(CN(CCCO)S(=O)(=O)c3cccc4nsnc34)c(=O)[nH]c2cc1C,0.493%
4,COCCN(C(=S)Nc1cc(C)cc(C)c1)C(C)c1cccnc1 (stereo not shown),-58.4%
5,Cl.c1ccc(COc2cccc(CNCc3ccccn3)c2)cc1,-45.2%
6,O=C1N(C2CCCC2)C[C@@H]2C[C@@H](c3cccn3-c3ccccn3)N3CCC[C@@]123,-62.6%
7,CC(/C=C/c1ccco1)=N/NC(=O)OC(C)(C)C,3.46%
8,COc1ccc(C(=O)NC2CC2)cc1OC1CCN(Cc2cc(C)c(C)cc2C)CC1,-83.1%
9,Cc1cccc(N(C(=O)c2csnn2)C(C(=O)NCc2ccccc2)c2cccs2)c1 (stereo not shown),-9.49%
10,CC(C)(C)c1ccc(Cn2c(=O)cnc3ccccc32)cc1,-4.85%
11,COCCCn1c(SCC(=O)Nc2cccc(C)n2)nnc1-c1ccco1,-69.3%
12,CC(=O)NCCC(=O)Nc1nc(-c2ccccc2Cl)cs1,-9.76%
13,COc1ccc(NC(=O)CSc2nnc(CNc3ccc(C)cc3)n2C)cc1,25.2%
14,C(#Cc1ccccc1)CN1CCN(c2ccccn2)CC1.Cl,-8.88%
15,COc1cc(S(=O)(=O)N2CCN(C(=O)c3ccco3)CC2)c(OC)cc1C,6.03%
16,COC(=O)c1ccccc1NC(=O)CN1CCN(C(=O)c2ccco2)CC1,-51.6%
17,Cc1cccn2c(=O)c(/C=C(\C#N)S(=O)(=O)c3ccccc3)c(N3CCC(C(N)=O)CC3)nc12,-75.4%
18,Cc1nc2ccccn2c1C(=O)NC1CCCCC1,1.83%
19,OCCN1CCN(c2nc(-c3ccccc3)c3cc(Br)ccc3n2)CC1,-47.7%
20,CCOc1ccc(/C=C2\SC(=S)N(CCCC(=O)NCCCN3CCOCC3)C2=O)cc1,-4.5%
21,O=C(CSc1nnc(-c2cccnc2)n1-c1ccccc1)NCc1ccc2c(c1)OCO2,-69%
22,CN(CCOc1ccccc1)C(=O)c1cc(S(=O)(=O)N2CCCCC2)ccc1Cl,-42.7%

row,SMILES,"hERG current change (%, negative = inhibition) at 10uM"
1,COc1ccccc1OCC(=O)Nc1ccc2c(c1)C(=O)N(CC1CCCO1)C2=O (stereo not shown),-19.3%
2,CSc1ccc(CN2CCc3c([nH]c4ccccc34)C2)cc1,-52.7%
3,CC(=O)c1ccc(NC(=O)C(=O)c2cn(CC(=O)N3CCCCC3)c3ccccc23)cc1,6.65%
4,Cc1cc(C(=O)COC(=O)C(C)NC(N)=O)c(C)n1Cc1ccco1 (stereo not shown),10.5%
5,CC(=O)Nc1ccc(OCC(O)CN2CCN(S(=O)(=O)c3ccc(NC(C)=O)cc3)CC2)cc1 (stereo not shown),-8.63%
6,O=C(Nc1cccc(S(=O)(=O)N2CCCCC2)c1)C1CC1,-10.6%
7,CC1CCc2sc(C(=O)NC3CCCCC3)cc2C1 (stereo not shown),-5.4%
8,C/C=C\C=C\C(=O)N1CC2(CC(c3cccc(NC(=O)COc4ccc(Cl)cc4)c3)=NO2)C[C@H]1C(N)=O (stereo partly shown),-76.9%
9,CCCOc1ccc(CCc2n[nH]c(=S)n2Cc2ccccc2)cc1,-7.26%
10,COc1ccc(CNCc2cc3c(C(C)(C)C)nn(-c4ccccc4)c3[nH]c2=O)cc1,-24%
11,COc1ccc(C2Nc3ccccc3C(=O)N2Cc2ccccc2)cc1COc1ccccn1 (stereo not shown),-49.4%
12,O=[N+]([O-])c1ccc2c(c1)nc1n2CCSC1,-19.2%
13,CN1CCc2c(sc3c2C(=O)NC(c2ccc4c(c2)OCO4)N3)C1 (stereo not shown),-16.5%
14,Cc1cc(NC(=O)CCCC(=O)OCC(F)(F)C(F)F)cc(C)c1C(=O)O,20.1%
15,O=C(CN(C1CCCCC1)S(=O)(=O)c1ccccc1)NCc1cccnc1,-30%
16,COc1cc(C(=O)O)cc(Br)c1OC1CCCC1,20.6%
17,CCc1ccc(CNC(=O)c2ccc(OC3CCN(C(C)=O)CC3)c(OC)c2)nc1,8.11%
18,CS/C(=N/S(=O)(=O)c1ccc(C)cc1)c1ccccc1,-3.56%
19,COc1cc([N+](=O)[O-])ccc1NC(=O)Nc1nc2c(s1)CCCC2,11.7%
20,COc1ccccc1S(=O)Cc1ccc(C(=O)NCc2ccccc2Cl)o1 (stereo not shown),-19.5%
21,O=C(NC1CCN(Cc2ccccc2)CC1)c1cccc(S(=O)(=O)Nc2cc(C(F)(F)F)ccc2Cl)c1,-48.8%
22,OCCN1CCN(c2nc(-c3ccccc3)c3cc(Cl)ccc3n2)CC1,-26.2%

row,SMILES,"hERG current change (%, negative = inhibition) at 10uM"
1,CCc1ccc(-c2nc(CN3CCC(C(=O)N4CCN(c5ccccn5)CC4)CC3)c(C)o2)cc1,-68.5%
2,COC(=O)c1[nH]c2ccc(Br)cc2c1NC(=O)CN1CCCCC1CCO (stereo not shown),-2.6%
3,Cc1cccc(NC(=O)c2ccc(C(=O)Nc3cccc(C)c3)nc2)c1,23.2%
4,COc1ccc(N(CC(=O)Nc2ccccc2C(=O)N2CCCC2)S(C)(=O)=O)cc1,27.7%
5,Cc1cc(C)cc(OCC(=O)OCC(=O)N2CCc3ccccc32)c1,14.5%
6,COc1cc2cc(CN(CCN3CCCC3)C(=O)Nc3ccc(F)cc3)c(=O)[nH]c2cc1OC,-7.92%
7,CC(C)C[C@H](CO)Nc1nc(N(C)c2cccc(Cl)c2)c2ncn(C(C)C)c2n1,-7.87%
8,CCN(CC)S(=O)(=O)c1cccc(-c2nnc(SCC(=O)NC)n2CCc2ccccc2)c1,-27.3%
9,COc1ccccc1-c1ccc(C(=O)O)o1,7.06%
10,CC(NC(=O)c1ccco1)c1ccc(-n2ccnc2)cc1 (stereo not shown),-37%
11,Cc1ccc(NC(=O)NNC(=O)c2cc3ccccc3cc2O)c(C)c1,27.4%
12,CCOC(=O)C1(Cc2ccc(O)cc2)NC(c2ccccc2F)C2C(=O)N(C)C(=O)C21 (stereo not shown),-2.04%
13,Nc1nc(SCC(=O)Nc2ccccc2)nc2nc3c(cc12)CCCC3,-1.5%
14,COc1cc(C(=O)NC2CCN(Cc3ccccc3)CC2)cc(Cl)c1OC(C)C,-61.2%
15,CC1CCCN(CC(O)COc2ccc3c(c2)OCO3)C1.Cl (stereo not shown),-15.1%
16,CCOc1ccc(NC(=O)C(CC(=O)O)Cc2ccccc2)cc1 (stereo not shown),5.94%
17,CCN1/C(=C/c2ccc3cc(C)ccc3[n+]2CC)Sc2ccc3sccc3c21.[I-],-44.5%
18,O=C(COC(=O)CNC(=O)c1ccc(Cl)cc1Cl)NC1CCCCCCC1,15.8%
19,O=C(Cn1ncc2c([nH]c3ccccc32)c1=O)NCCCN1CCN(c2ccccc2)CC1,-21.5%
20,CCN(CCCNC(=O)c1cc2c(-c3cccc(OC)c3)nn(C)c2s1)Cc1ccccc1,-68.1%
21,Cc1nc2c(o1)CCc1ccccc1C2N1CCN(C)CC1.O=C(O)/C=C/C(=O)O (stereo not shown),-5.58%
22,Cc1ccc(NCC(=O)Nc2cccc(F)c2)cc1S(=O)(=O)N1CCCCCC1,-22.6%

row,SMILES,"hERG current change (%, negative = inhibition) at 10uM"
1,COc1ccc(CNCCc2ccc3c(c2)OCO3)cc1Br.O=C(O)C(=O)O,-50.5%
2,O=c1c2ccccc2nnn1Cc1ccc(Br)cc1,8.66%
3,COc1ccc(C(c2nnnn2Cc2ccccc2)N2CCN(c3nc4ccccc4s3)CC2)cc1 (stereo not shown),13.7%
4,O=C(Nc1ccnn1C1CCN(Cc2ccccc2F)CC1)C1CCCC1,-45.4%
5,CC(=O)n1cc([C@@H]2C=C(C(=O)N3CCOCC3)O[C@H](OCCCCO)C2)c2ccccc21,-51.6%
6,O=C(Nc1nc2n(n1)C(c1ccc(F)cc1)CC(c1ccccc1)N2)c1ccco1 (stereo not shown),-57.4%
7,O=C1CC2(CCCC2)Oc2ccc(Cl)cc21,8.19%
8,CC12CCC(=O)N1C(C(=O)N1CCN(S(=O)(=O)c3ccc(F)c(F)c3)CC1)CS2 (stereo not shown),-53.7%
9,O=C(CN1CCC(n2nnc3cc(F)ccc32)CC1)Nc1ccccc1N1CCOCC1,-66.6%
10,CCOc1ccc(-n2c(SCc3ccc(C#N)cc3)nnc2-c2cccnc2)cc1,-71.9%
11,CCn1c(SCC(=O)NNC(=O)c2ccccc2)nnc1-c1ccncc1,-5.25%
12,O=C(NC1CCCCC1)c1ccc(COc2ccccc2)o1,2.32%
13,Cc1ccc2nc(CCc3nc4ccc(C)cc4o3)oc2c1,4.09%
14,CCN(Cc1ccccc1)C(=O)c1ccc(CS(=O)c2ccccc2C)o1 (stereo not shown),-43.9%
15,O=C(c1ccccc1)N1CCN(C(=O)c2ccccc2)CC1,1.49%
16,CC(C)(C)NCc1ccccc1OCc1cccs1.Cl,6.17%
17,Cc1ccc(N(C(=O)CNC(=O)c2ccco2)C(C(=O)NC2CCCC2)c2ccncc2)c(C)c1 (stereo not shown),14.6%
18,Clc1ccc(C[n+]2cc(-c3ccccc3)n3c2CCC3)cc1Cl.[Cl-],-45.1%
19,COc1ccc(CN2CCN(CCC(C)C)C(CCO)C2)cc1Cn1cncn1 (stereo not shown),1.78%
